In the supplement of paper PMC3334620:
Over roughly 33,000 sequences, “E-score (-0.5 to 0.5)” has its median near -0.043; the highest 2% begin near 0.37. This excerpt belongs to a sample that is enriched for the highest values.

molecular target: T1, Upc2 (UniProt Q12151); experiment: PBM E-score (8-mer binding enrichment) (E-score (-0.5 to 0.5)); higher = stronger / more preferred TF binding; conditions: protein concentration: 200 nM; construct: GST-full length
T1 sequence: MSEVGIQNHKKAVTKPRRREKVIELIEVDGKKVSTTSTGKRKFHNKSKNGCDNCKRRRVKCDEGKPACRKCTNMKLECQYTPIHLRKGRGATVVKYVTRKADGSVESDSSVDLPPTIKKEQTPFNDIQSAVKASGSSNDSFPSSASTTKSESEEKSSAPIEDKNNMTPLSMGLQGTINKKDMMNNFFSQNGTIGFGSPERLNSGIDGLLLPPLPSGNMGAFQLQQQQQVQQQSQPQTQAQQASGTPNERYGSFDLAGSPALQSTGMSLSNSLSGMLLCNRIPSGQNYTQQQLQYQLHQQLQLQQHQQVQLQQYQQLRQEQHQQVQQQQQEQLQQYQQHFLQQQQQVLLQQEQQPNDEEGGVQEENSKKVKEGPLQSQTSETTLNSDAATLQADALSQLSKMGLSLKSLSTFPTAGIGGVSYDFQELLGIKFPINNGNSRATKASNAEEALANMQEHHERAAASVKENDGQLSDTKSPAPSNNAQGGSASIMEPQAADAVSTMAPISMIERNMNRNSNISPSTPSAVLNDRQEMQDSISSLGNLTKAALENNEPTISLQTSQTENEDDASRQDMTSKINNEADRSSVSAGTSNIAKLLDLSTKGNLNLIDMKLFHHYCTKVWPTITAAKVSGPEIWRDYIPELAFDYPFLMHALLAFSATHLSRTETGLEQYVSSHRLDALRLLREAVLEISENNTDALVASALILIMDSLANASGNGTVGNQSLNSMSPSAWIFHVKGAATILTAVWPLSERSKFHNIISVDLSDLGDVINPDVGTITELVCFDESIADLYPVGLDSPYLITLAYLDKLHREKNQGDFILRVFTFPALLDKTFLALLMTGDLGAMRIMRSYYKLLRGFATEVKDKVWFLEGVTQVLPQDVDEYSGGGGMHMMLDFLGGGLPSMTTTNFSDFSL
Outline: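 Universal all-10-mer Agilent arrays, fresh or stripped once, were converted to double-stranded form by primer extension. GST-tagged yeast transcription factors from PURExpress in vitro transcription/translation, full-length or DNA-binding domain only, were applied at about 100-200 nM and detected with fluorescent anti-GST. After masliner normalisation, the Universal PBM Analysis Suite scored each ungapped eight-base word together with its reverse complement by E-score.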

| Sequence | PBM E-score |
| --- | --- |
| AACCACAA | -0.077 |
| TGTGCGAA | 0.0333 |
| AACGATCC | 0.345 |
| CTCTCGTC | 0.0223 |
| CCTCGTTC | 0.46 |
| GACGTAGA | 0.054 |
| GGGTACGA | 0.465 |
| AGCTCAGA | -0.0803 |
| GAATACGC | 0.175 |
| GTGTACGA | 0.479 |
| GCGAGAGC | 0.23 |
| ACGTACCC | 0.203 |
| CGAACAAA | 0.183 |
| CTCGTTTC | 0.452 |
| CGTAAACA | 0.39 |
| AACGATAC | 0.413 |
| ACAAAGGA | -0.0862 |
| GACGAGAC | 0.0394 |
| GCTCATCA | -0.195 |
| GTCGTAAC | 0.408 |
| AGTACGCG | 0.189 |
| CCACGTTA | 0.136 |
| GCTCGCTA | 0.196 |
| TATCGTGA | 0.0236 |
| TCTCCTAA | -0.00947 |
| CCCGTTTC | 0.197 |

| Sequence | PBM E-score |
| --- | --- |
| ATCTAGCA | -0.206 |
| CGCATTCA | -0.00072 |
| ATAAAAAG | 0.0686 |
| ATTTTCCG | 0.139 |
| GACGATAC | 0.124 |
| ACTTCACG | 0.0222 |
| TTACGGAA | 0.258 |
| ATCAGAGA | -0.167 |
| ACGACGCT | 0.361 |
| CGTACAAG | 0.442 |
| GTAGTAGA | -0.0548 |
| ATCGTACG | 0.435 |
| CAGCATAA | -0.0242 |
| AAACGATG | 0.458 |
| CGTATAAC | 0.478 |
| TGTACACA | 0.0892 |
| GATACGCA | 0.276 |
| ACGACGCG | 0.389 |
| CGGATACA | 0.201 |
| ACTCGTCA | -0.0246 |
| TAATGCTA | -0.11 |
| GATGGGAA | -0.0309 |
| AGTACGAG | 0.428 |
| AACGTTGA | 0.0964 |
| GCTAGTGA | -0.115 |
| AGCCATAT | 0.0338 |

| Sequence | PBM E-score |
| --- | --- |
| GGCCAACC | -0.0824 |
| CACATAGG | -0.207 |
| ACGTACCG | 0.272 |
| AGCGATTC | 0.181 |
| CGAAACAA | 0.188 |
| AATTTGTC | 0.0333 |
| AGCGATAA | 0.0894 |
| GGGTACCA | -0.275 |
| GAGGGGAC | -0.152 |
| AGAACGAC | 0.391 |
| GAAGTACC | 0.114 |
| CATCGTCG | 0.106 |
| CTCCACCA | -0.177 |
| ACTATCAG | -0.196 |
| ATATAATC | -0.158 |
| ATTTTACC | 0.00835 |
| CGTACAAC | 0.439 |
| CCCATCGG | 0.0976 |
| GCTCGTAA | 0.456 |
| CGCTATAC | 0.392 |
| ACCGTTTC | 0.244 |
| CATGGGGC | -0.34 |
| ACTTTACT | -0.151 |
| GACGTTTA | 0.366 |
| AGCCGAAG | -0.185 |
| TAATACTA | 0.105 |

| Sequence | PBM E-score |
| --- | --- |
| ACGGTACT | 0.0352 |
| CTTCGTGC | -0.0549 |
| ACCAAACC | -0.0475 |
| GACGCTCC | -0.0386 |
| AGCGCAAC | 0.149 |
| CACGAGAG | 0.0635 |
| CGTTGTTA | 0.0821 |
| CACTTAAG | -0.0164 |
| CGTTCCAA | 0.329 |
| ATTTAGAA | -0.14 |
| AGATCGTA | 0.387 |
| GAATACTA | 0.104 |
| TATGCGCA | 0.0561 |
| AGTACGTA | 0.27 |
| AAACGAGT | 0.477 |
| GTTTCGGA | 0.219 |
| TCGTAGCA | 0.39 |
| CGTAACGC | 0.324 |
| AAACGTGG | 0.255 |
| CTCGAACA | -0.00626 |
| ATGTTAGG | -0.00946 |
| AACGAAGG | 0.401 |
| GTTAACTA | 0.157 |
| GGTACGGA | 0.355 |
| ACTCAGTA | 0.18 |
| CAAGATAG | -0.0974 |

| Sequence | PBM E-score |
| --- | --- |
| ATAGTATC | 0.0546 |
| AAGACCCT | -0.239 |
| ACGCTTAA | 0.135 |
| CACGACTG | 0.0762 |
| ACACGATC | 0.123 |
| ATCACAGA | -0.155 |
| AACGTATA | 0.443 |
| ACCGTACG | 0.383 |
| CAGTACAA | -0.0317 |
| GACGGTGC | 0.0569 |
| CTATCGTA | 0.43 |
| CACGAGAA | 0.0693 |
| CGGTACAA | 0.222 |
| CACACTTA | -0.00527 |
| TGCGTACA | 0.318 |
| AACGACTA | 0.379 |
| ACGGTATA | 0.274 |
| ACTCTTAG | -0.149 |
| AGTACTAC | 0.119 |
| CAGGAACC | -0.161 |
| ATAAGTCC | -0.0003 |
| AACCTCGA | 0.0605 |
